From PubChem BioAssay AID1259421 (Broad Institute, 2018)
“And” between values parts separate entries of the source, which are not always exact repeats. Equal entries are not always repeated. In all, about 6,400 compounds went through this assay and about 610 (9.5%) were called active. No stated cut-off is given here; in the data, active means activity change below about -70%; inconclusive means no clear call, values can overlap the other calls; inactive means above that. The entries come from a sample that favours actives as a whole. Some structures have more than one record in an assay (separate samples or runs), and their calls can disagree.

Experiment: Toxoplasma gondii ME49Luc growth in HeLa cells, luciferase, no IFN-y, primary screen (AID 1259421)
Conditions: T. gondii ME49Luc in HeLa, 72 h, stronger effect = lower value, concentration not given here

Compound	activity change, negative = inhibition
COc1cc2cc(c1Cl)N(C)C(=O)C[C@H](OC(=O)C(C)C)[C@]1(C)O[C@H]1[C@H](C)[C@@H]1C[C@@](O)(NC(=O)O1)[C@H](OC)/C=C/C=C(/C)C2	-83.8% (active)
CN1C2CCC1CC(OC(c1ccccc1)c1ccccc1N)C2 (stereo unspecified)	16.3% (inactive)
CC1(C)C(=O)C=C[C@@]2(C)C1C[C@@H](O)[C@]1(C)C2CC[C@@]2(C)[C@H](c3ccoc3)OC(=O)[C@H]3O[C@]321 (stereo partly specified)	13.2% (inactive)
CC(C)C[C@H](NC(=O)[C@H](Cc1ccccc1)NC(=O)CNC(=O)[C@H](C)NC(=O)[C@@H](N)Cc1ccc(O)cc1)C(=O)O	15.2% (inactive)
Clc1ccc(C23CNCC2C3)cc1Cl (stereo unspecified)	6.45% (inactive)
COC(=O)N1CCN(C(=O)Cc2ccc(Cl)c(Cl)c2)C(CN2CCCC2)C1 (stereo unspecified)	6.7% (inactive)
N#Cc1nn(-c2c(Cl)cc(C(F)(F)F)cc2Cl)c(N)c1S(=O)C(F)(F)F (stereo unspecified)	13.6% (inactive) and 5.34% (inactive)
Cc1cc(C)cc(C(=O)OC2CC3CCC(C2)N3C)c1 (stereo unspecified)	-12.3% (inactive) and -9.52% (inactive)
CC1OC(OC2CC(O)C3(CO)C4C(O)CC5(C)C(C6=CC(=O)OC6)CCC5(O)C4CCC3(O)C2)C(O)C(O)C1O (stereo unspecified)	-83.7% (active)
O=C(CS(=O)C(c1ccccc1)c1ccccc1)NO (stereo unspecified)	2.69% (inactive)
C[C@H](Cc1ccc(OCC(=O)O)cc1)NC[C@H](O)c1cccc(Cl)c1	4.02% (inactive) and 20.9% (inactive)
C[C@@H]([C@H](O)c1ccccc1)N(C)C	-0.751% (inactive) and -3.37% (inactive)
O=c1ccc2cc(O[C@@H]3O[C@H](CO)[C@@H](O)[C@H](O)[C@@H]3O)c(O)cc2o1	-0.686% (inactive)
C[C@@]1(CO)[C@H](O)CC[C@@]2(C)[C@H]1CC[C@H]1C[C@@H]3C[C@@]12CC[C@]3(O)CO	-87.7% (active)
CN(C)CCc1ccc(O)cc1	15.3% (inactive) and 3.73% (inactive)
O=C1CC[C@@]2(O)[C@H]3Cc4ccc(O)c5c4C2(CCN3CC2CC2)[C@H]1O5	-9.85% (inactive)
CC(C)(c1ccc(OCC2CO2)cc1)c1ccc(OCC2CO2)cc1 (stereo unspecified)	9.89% (inactive)
Cc1ccc(C[N+](C)(C)C)o1	0.893% (inactive) and 9.89% (inactive)
CN1CC(CNC(=O)OCc2ccccc2)CC2c3cccc4c3c(cn4C)CC21 (stereo unspecified)	8.87% (inactive) and 8.34% (inactive)
C[C@]12[C@H](O)CC3C(CC[C@@H]4C[C@@H](O)CC[C@]34C)[C@@]1(O)CC[C@@H]2C1=CC(=O)OC1 (stereo partly specified)	-84.3% (active)
CCN[C@@H](C)Cc1cccc(C(F)(F)F)c1	3.99% (inactive)
C[C@H](N)Cc1cnc[nH]1	10.9% (inactive)

Compound	activity change, negative = inhibition
CCCCC/C=C\C/C=C\C/C=C\C/C=C\CCCC(=O)Nc1ccc(O)cc1	-78.5% (active)
COc1cc([C@@H]2c3cc4c(cc3[C@H](OC(C)=O)[C@H]3COC(=O)[C@H]23)OCO4)cc(OC)c1OC	-81.6% (active)
Cc1c2ccncc2c(C)c2c1[nH]c1ccccc12	-83.1% (active)
Cc1c(C(=O)c2cccc3ccccc23)c2cccc3c2n1[C@H](CN1CCOCC1)CO3	-89.2% (active)
CC(C)(C)c1o[nH]c(=O)c1CC(N)C(=O)O (stereo unspecified)	-79.9% (active) and 9.91% (inactive)
CCCCC/C=C\C/C=C\C/C=C\C/C=C\CCCC(=O)NCCO	34.9% (inactive)
CN1C(=O)N(C)C2C1N(C)C(=O)N2C (stereo unspecified)	5.58% (inactive)
N#CC(C#N)=Cc1ccc([N+](=O)[O-])c(O)c1	-6.99% (inactive)
C=CCN1CC[C@]2(C)c3cc(O)ccc3CC1[C@@H]2C	17.7% (inactive)
FC(F)(F)c1cccc(N2CCNCC2)c1	-1.94% (inactive)
CCCCOC(=O)c1ccccc1C(=O)OCCCC	3.08% (inactive) and -9.32% (inactive)
CC(C)(C)CC(C)(C)c1ccc(O)cc1	5.73% (inactive)
O=C1NC(=O)c2c1c1c3ccccc3[nH]c1c1[nH]c3ccccc3c21	-28.7% (inactive) and -11.9% (inactive)
Cc1c(N2C(=O)[C@@H]3[C@H](O)CCN3C2=O)ccc(C#N)c1Cl	8.89% (inactive)
CCC[C@@H]1CC2=CC(=O)CC[C@]2(C)[C@H]2CC[C@@]3(C)[C@@H](CC[C@@]3(O)CCC(=O)O)[C@H]12	17.5% (inactive)
C[C@@H]1O[C@@H](O[C@@H]2C[C@@H](O)[C@]3(CO)[C@H]4[C@H](O)C[C@]5(C)[C@@H](C6=CC(=O)OC6)CC[C@]5(O)[C@@H]4CC[C@]3(O)C2)[C@H](O)[C@H](O)[C@H]1O	-77.1% (active)
COC1C(O)CC(OC2C(O)CC(OC3C(O)CC(OC4CCC5(C)C(CCC6[C@@H]5CC(O)C5(C)C(C7=CC(=O)OC7)CCC65O)C4)OC3C)OC2C)OC1C (stereo partly specified)	-82.4% (active)
CN1C2CCC1CC(OC(c1ccc(F)cc1)c1ccc(F)cc1)C2 (stereo unspecified)	22.3% (inactive) and 38.4% (inactive)
C=C(C)C1Cc2c(ccc3c(=O)c4c(oc23)COc2cc(OC)c(OC)cc2-4)O1 (stereo unspecified)	-1.04% (inactive)
CCCCCOc1c(OC)ccc2cc(C(=O)NCc3ccc4c(c3)OCO4)c(=O)[nH]c12	23.5% (inactive) and -61.7% (inactive)
C=CCN1CC[C@]23c4c5ccc(O)c4OC2C(=O)CC[C@@]3(O)[C@H]1C5 (stereo partly specified)	4.78% (inactive)
CC(=O)Oc1ccc(/C=C/c2cc(OC(C)=O)cc(OC(C)=O)c2)cc1	11.4% (inactive)

Compound	activity change, negative = inhibition
FC(F)OC(F)(F)C(F)Cl (stereo unspecified)	2.39% (inactive)
Oc1ccc2c3c1OC1c4oc5ccccc5c4CC4(O)C(C2)N(CC2CC2)CCC314 (stereo unspecified)	-19.3% (inactive)
CC(C)(C)NC[C@H](O)COc1cccc2[nH]c(C#N)cc12	0.543% (inactive)
CN1C[C@@H](NS(=O)(=O)N(C)C)C[C@@H]2c3cccc4c3c(cn4C)C[C@H]21	14.9% (inactive)
CC(C)[C@@]1(NC(=O)[C@@H]2CC3c4cccc5[nH]cc(c45)C[C@H]3N(C)C2)O[C@@]2(O)[C@@H]3CCCN3C(=O)[C@H](Cc3ccccc3)N2C1=O (stereo partly specified)	-13.7% (inactive)
C[C@@H]1C[C@@H]([C@H](O)CC2CC(=O)NC(=O)C2)C(=O)[C@@H](C)C1	-81.3% (active) and -84.7% (active)
CC(C)=CCCC1(C)C=Cc2c(O)c3c(c(CC=C(C)C)c2O1)OC12C(=CC4CC1C(C)(C)OC2(CC=C(C)C(=O)O)C4=O)C3=O (stereo unspecified)	-77.9% (active)
C[C@]12CCC(=O)C=C1CCC1C2CC[C@@]2(C)C1CC[C@H]2O (stereo partly specified)	2.85% (inactive)
COc1ccc2c(c1O)-c1cc(O)cc3c1[C@@H](C2)N(C)CC3	-5.61% (inactive)
CN1CCc2cc3c(cc2C1[C@@H]1OC(=O)c2c1ccc1c2OCO1)OCO3 (stereo partly specified)	8.11% (inactive)
O=C1CCCC2C3CC(CN12)[C@@H]1CCCCN1C3 (stereo partly specified)	14.8% (inactive) and -1% (inactive)
O=C1Nc2ccc(Cl)cc2C(c2ccccc2)=NC1O (stereo unspecified)	20.6% (inactive)
CC(C)(C)NCC(O)c1ccc(O)cc1Cl (stereo unspecified)	-2.47% (inactive)
C=C1[C@@H](C)[C@H]2[C@H](Cc3ccccc3)NC(=O)[C@]23OC(=O)/C=C\[C@H](O)CCC[C@@H](C)C/C=C/[C@H]3[C@@H]1O	-85.5% (active)
CN1C(=O)C(O)N=C(c2ccccc2)c2cc(Cl)ccc21 (stereo unspecified)	18.5% (inactive)
O=C1CN=C(c2cccc(Br)c2)c2oc3ccccc3c2N1	22.5% (inactive)
CCNC(=O)C1OC(n2cnc3c(N)ncnc32)C(O)C1O (stereo unspecified)	1.34% (inactive)
CCC(CO)NC(=O)C1C=C2c3cccc4c3c(cn4C)CC2N(C)C1 (stereo unspecified)	0.967% (inactive)
C[C@]12CC[C@H]3[C@@H](CCC4=CC(=O)CC[C@@]43C)[C@@H]1CC[C@H]2O	8.39% (inactive)
CC1(C)C(=O)N(c2ccc(C#N)c(C(F)(F)F)c2)C(=O)N1CCCCO	4.23% (inactive)
O=C(N[C@H]1CN2CCC1CC2)c1cc2cccc(Cl)c2s1	25.6% (inactive)
O=C(CCCN1CCC2(CC1)C(=O)N(Cc1cccc(F)c1)CN2c1ccccc1)c1ccc(F)cc1	10% (inactive) and -81.6% (active)
